TDP1 cell noCPT – qHTS for Inhibitors of human tyrosyl-DNA phosphodiesterase 1 (TDP1): qHTS in cells in absence of CPT | DT40 Tdp1-/- hTDP1 cells, no CPT, ATP luminescence, 48 h | Potency, µM (top dose mostly 46.2 µM), hits mostly inhibitors | actives 15% (n = 420,000); note: nearly all actives have a fitted effect of over 55% in size
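Luminescent ATP content (CellTiter-Glo) served as the growth readout. Knockout chicken DT40 cells expressing human TDP1 were exposed to compounds without camptothecin for a minimum 48 hr at 37 °C.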
TDP1 cell CPT – growth inhibition of DT40 Tdp1-/-;hTDP1 cells with camptothecin (screen for TDP1 inhibitors); chicken DT40 Tdp1-/-;hTDP1 cells + 20 nM CPT, ATP luminescence, 48 h; Potency, µM (titrated, usually from 46.2 µM), actives largely listed as inhibitors; actives 12% (n = 420,000); AID 686979; note: nearly all actives have a fitted effect of over 55% in size
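Chicken DT40 Tdp1-/- cells complemented with human TDP1, 400 cells/well, exposed to compounds plus 20 nM camptothecin for at least 48 h at 37 C; viability read as ATP content by CellTiter-Glo luminescence.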
ATXN viability – viability counter-screen for ATXN expression inhibitors; actives 0.49% (n = 400,000); Potency, µM (highest dose often 56.7 µM), most hits filed as cytotoxic; AID 651635; S2 cells (HEK-293 line with an ATXN2-luciferase reporter) viability, CellTiter-Fluor protease fluorescence, 24 h; note: nearly all actives have a fitted effect of over 40% in size
HepG2 tox – HepG2 cytotoxicity, counter-screen for TGF-b inhibitors; AID 588856; Potency, µM (highest dose often 46.1 µM), hits mostly cytotoxic; actives 0.76% (n = 410,000); HepG2 CAGA-GFP viability, ATP luminescence, 18 h
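CellTiter-Glo luminescence gave cytotoxicity after 18 hours at 37 degrees C. The cells were HepG2 CAGA-GFP in 1% FBS DMEM, stimulated with 500 pg/mL TGF-beta after compound addition. %Activity was normalised to no-cell wells (complete cell-killing) and DMSO (no toxicity), and curves were fitted and classified.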
ATXN2 expr inh – inhibitors of ATXN2 expression; actives 0.72% (n = 360,000); HEK-293 ATXN2-luciferase reporter, luminescence, 24 h; Potency, µM (highest dose often 57 µM), actives largely listed as inhibitors; AID 1745845; note: nearly all actives have a fitted effect of over 55% in size
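ATXN2-luciferase reporter cells (luciferase flanked by upstream and downstream ATXN2 gene portions) were treated 24 h at 37 °C with compounds at up to 57 uM. SteadyGlo luminescence gave expression; GF-AFC fluorescence gave viability.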
TGFb SMAD3 inh – inhibitors of TGF-b signaling; actives 1.2% (n = 410,000); Potency, µM (series often up to 46.1 µM), usual class: inhibitors; HepG2 CAGA-GFP TGF-b/SMAD3 reporter, GFP fluorescence, 18 h; TGF-beta stimulated, 500 pg/mL final; note: nearly all actives have a fitted effect of over 65% in size
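HEPG2 CAGA-GFP reporter cells (1000/well, DMEM with 1% FBS) received compounds, then recombinant TGF-beta at 500 pg/mL final for 18 hours at 37 degrees C. Per-cell GFP summed per well was normalised to unstimulated and stimulated DMSO controls before curve fitting.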
Of the large screens only hits and unclear results are named; the others gave an inactive call. In the library only some 17% were active in any assay of this set; here they are far more common. Calls come from the whole dose curve; as a rule, active = well fitted curve in the direction sought with a large enough effect; inconclusive = small, poorly fitted or top-dose-only effect, or another doubt; inactive = no such curve, though single readings can be large; an effect the other way counts as inactive or inconclusive.

CO/N=C(\c1ccccc1)c1cccnc1	none
C/C=C/c1ccc(OCC(=O)OCc2csc(Nc3ccc(C)cc3)n2)c(OC)c1	none
CN(Cc1ccccc1)Cc1nc2c(c(=O)n(C)c(=O)n2C)n1Cc1ccc(Cl)cc1	TDP1 cell noCPT inconclusive, TDP1 cell CPT inconclusive
CCn1c(CNC(=O)c2ccc3c(c2)OCO3)nnc1SCC(=O)Nc1ccccc1F	none (no result: ATXN viability)
CC(C)C[C@H](NC(=O)C1CC(=O)N(c2ccc(F)cc2)C1)C(=O)N1CCCCC1 (stereo partly specified)	none
CCNC(=S)NNC(=O)c1cc(-c2ccccc2C)nc2ccccc12	none
CCCn1c(C(C)Nc2nc(-c3ccc(Cl)c([N+](=O)[O-])c3)cs2)nc2cc(Cl)c(N3CCCCC3)cc21 (stereo unspecified)	TDP1 cell noCPT inconclusive, TDP1 cell CPT inconclusive, ATXN viability inconclusive, TGFb SMAD3 inh inconclusive
O=C(c1ccccc1)C1CCN(C(=O)c2ccc(Cl)cc2)CC1	TDP1 cell CPT inconclusive, TGFb SMAD3 inh inconclusive
CCOc1ccccc1CNC(=O)C1CCN(C(=O)N2CC(CC)Oc3ccc(C)cc32)CC1 (stereo unspecified)	TDP1 cell noCPT 18µM, TDP1 cell CPT 13µM, TGFb SMAD3 inh 10µM (no result: ATXN viability, ATXN2 expr inh)
O=C(Nc1ccncc1)C1C(=O)c2ccccc2N(Cc2ccccc2)C1=O (stereo unspecified)	TDP1 cell noCPT 0.71µM, TDP1 cell CPT 1µM (no result: ATXN viability, ATXN2 expr inh)
O=C1/C(=C/c2ccccc2)Nc2ccccc21	none
Cc1ccc(-c2nc3sc(CCNS(=O)(=O)c4cc(F)ccc4F)c(C)n3n2)cc1	TDP1 cell noCPT 20.6µM, TDP1 cell CPT inconclusive, TGFb SMAD3 inh 6.31µM (no result: ATXN viability, ATXN2 expr inh)
CCOC(=O)c1c(C)nc(C)c(C(=O)OCC)c1-c1ccccc1	none
CC(C)NC(=S)NC(=O)c1ccc(-c2ccccc2)cc1	TDP1 cell noCPT 16µM, TDP1 cell CPT 23µM
Cc1[nH]c2ccccc2c1C(=O)CSc1ccc(Cl)cc1	TDP1 cell noCPT inconclusive, TDP1 cell CPT 23µM (no result: ATXN viability)
Cc1ccc(C)c(N2CCN(C(=O)CN3C(=O)COc4ccc(S(=O)(=O)N5CCCC5)cc43)CC2)c1	none (no result: TDP1 cell noCPT, TDP1 cell CPT)
CCC/C=C/c1ccc(CN2C(CC(C)C)C(=O)N(Cc3cn(CC4CCCCC4)nn3)CCS2(=O)=O)cc1 (stereo unspecified)	TDP1 cell noCPT 23µM, TDP1 cell CPT inconclusive, ATXN viability inconclusive, ATXN2 expr inh inconclusive, TGFb SMAD3 inh inconclusive
COc1ccccc1NC(=O)Cc1nnc(SCC(=O)Nc2ccccc2F)n1C	TDP1 cell noCPT inconclusive, TDP1 cell CPT 16µM, TGFb SMAD3 inh inconclusive
CCC1Oc2ccc(C)cc2N(CC(=O)N(Cc2ccncc2)Cc2ccco2)C1=O (stereo unspecified)	TDP1 cell noCPT inconclusive, TDP1 cell CPT inconclusive
O=C(CN1CCC(C(=O)c2ccc(Cl)cc2)CC1)NC1CCCC1	TDP1 cell noCPT 23µM, TDP1 cell CPT inconclusive, ATXN2 expr inh inconclusive
CCN(CC(=O)NCc1ccc(F)cc1)CC(=O)Nc1ccc(S(=O)(=O)N2CCCC2)cc1	none
CC(C)(C)c1ccc(C(=O)N2CCC(C(=O)NC3CCCCCC3)CC2)cc1	TDP1 cell noCPT 21µM, TDP1 cell CPT inconclusive
Nc1nnc(SCC(=O)Nc2ccc(N3CCOCC3)cc2)s1	none
O=C(C1CCCN(S(=O)(=O)c2ccc(Cl)cc2)C1)N(Cc1cccs1)C1CC1 (stereo unspecified)	TDP1 cell noCPT 18µM, TDP1 cell CPT inconclusive
CCN1CCN(c2ncc3c(n2)CC(c2ccc(OC)c(OC)c2)CC3=O)CC1 (stereo unspecified)	TDP1 cell noCPT 15µM, TDP1 cell CPT 23µM
O=C(Nc1nc2c(F)cccc2s1)c1ccc([N+](=O)[O-])o1	TDP1 cell noCPT 16µM, TDP1 cell CPT 13µM
NC(=O)c1cc2ccncc2c2ccccc12	TDP1 cell noCPT 6.51µM, TDP1 cell CPT 13µM, TGFb SMAD3 inh inconclusive (no result: ATXN2 expr inh)
CCOc1ccc(C(=O)N2CCc3cc(OC)c(OC)cc3C2)cc1OCC	TDP1 cell noCPT 29µM, TDP1 cell CPT inconclusive, ATXN viability inconclusive
